The panel holds about 83,000 compounds, 20% with a hit somewhere; the sample as a whole holds those more often.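 Single-concentration screen, 48 h exposure, 96-well plates. Endpoint: percent growth. Below 10 = active.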 Active and inactive are the calls of the source.

The subject of the test is A549/ATCC NSCLC. Kind of test: NCI-60 one-dose screen, 48 h (100 = growth as untreated, 0 = no growth, -100 = all killed). The conditions noted are these: 10 µM unless noted. How it is done: Growth inhibition of the A549/ATCC human Non-Small Cell Lung tumor cell line is measured as a screen for anti-cancer activity. Cells are grown in 96 well plates and exposed to the test compound for 48 hours. Compounds are tested at a single concentration, which is 10^-5 M for most compounds. The reported endpoint is percent growth (GI% or GIPRCNT), where numbers from 0 - 100% represent growth inhibition, and numbers from -100% - 0 represent cell death. For example, a value of 40 represents 60% growth inhibition. A value of 0 means no net growth occurred over the course of the experiment. A value of -40 indicates 40% of cells at the beginning of the experiment died by the end of the experiment. A value of -100 means all cells are dead at the end of the experiment.
NCI-60 Human Tumor Cell Lines Screen was performed using the standard one-dose NCI protocol, which is described in more detail at https://dtp.cancer.gov/discovery_development/nci-60/default.htm.
Compounds with GIPRCNT values below 10 were considered active. Activity score was based on GIPRCNT using the following formula: […]
Score is 0 for GIPRCNT values of 100 or above, 50 for GIPRCNT values of 0, and 100 for GIPRCNT values of -100.
`O=c1c2cccc3c(NC4CCCCC4)ccc(c32)c2nc3ccccc3n12`: the growth is 66.5% (inactive).

Take `CC1=C(C)C(=O)OC([C@](C)(O)[C@]2(O)CC[C@@]3(O)[C@@H]4C[C@H]5O[C@]56CC=CC(=O)[C@]6(C)[C@H]4CC[C@]23COC(=O)c2ccc(C)o2)C1` (stereo not given in full): the growth was 4.97% (active). With `O=C(Nc1ccc(Oc2ccc(F)cc2)c(Cl)c1)c1cccnc1` the figure was 86% (inactive); with `Cl/C(=N\Nc1ccccc1)c1ccccc1`, 85.4% (inactive); with `CN(C)C(=O)c1cc2cnc(Nc3ccc(-c4csc5c(=O)cc(N6CCNCC6)oc45)cc3)nc2n1C1CCCC1`, 2.05% (active).

For `COc1ccc(C/C(C)=C(\c2ccc(Cl)cc2)c2ccc(OCCN3CCCCCC3)cc2)cc1`, the growth is 87.9% (inactive). For `Cc1noc(C)c1-c1cc(O)cc(C(O)c2ccccc2)c1` (stereo not given), the growth is 55.4% (inactive). With `COc1c2ccccc2c(OC)c2[nH]c(=O)ccc12` the figure was -34.2% (active); with `CN(C)c1ccc(/C=C\C2=[N+](C)c3ccccc3C2(C)C)cc1`, 2.47% (active); with `CC1=C(NCCN2CCCC2)C(=O)c2c(OCc3ccc(C(F)(F)F)cc3)cccc2C1=O`, 85% (inactive). Turning to `CC(=O)C1=C(O)C=C2Oc3c(C(=O)/C=C/c4cc(Cl)cc(Cl)c4)c(O)c(C)c(O)c3[C@]2(C)C1=O`, the growth is -27.1% (active). Consider `Cc1cc(Nc2nc(N3CCOCC3)nc3ccccc23)n[nH]1`, for which the growth is 53.3% (inactive). The value for `Cc1csc2ccc(Cl)cc12` was 109% (inactive).

`OC(c1cccc(C(F)(F)F)c1)c1cnccc1NC1CCCCCC1` (stereo not given): the growth is 53.8% (inactive). The value for `O=C([C@@H](COCc1ccccc1)N1C(=O)[C@@H](N2C(=O)OC[C@@H]2c2ccccc2)[C@H]1/C=C/c1ccccc1)N1CCC(CCN2CCCCC2)CC1` was 75.4% (inactive).

With `O=C1C=CC(=O)N1c1ccc(Cc2ccc(N3C(=O)C=CC3=O)cc2)cc1`, the growth is 111% (inactive). With `COc1cc(-c2cc(-c3nc4ccc(Cl)cc4[nH]3)[nH]n2)cc(OC)c1OC` the figure was 50% (inactive). With `CN1/C(=C\C=C\C2=[N+](C)c3ccccc3C2(C)C)C(C)(C)c2ccccc21` the figure was 6.73% (active).

For `OCCNCCNc1c2ccccc2nc2ccccc12`, the growth was 98.2% (inactive). With `COc1cc(/C=N\NC(=O)CN2CCN(c3cc4c(cc3F)c(=O)c(C(=O)N/N=C/c3ccc(O)c(OC)c3)cn4C3CC3)CC2)ccc1O` the figure was 66.9% (inactive); with `Oc1ccccc1/C=N/Nc1ccc2ccccc2n1`, 44% (inactive); with `O=C1/C(=C/c2ccccc2)CN(CCC(=O)N2C/C(=C\c3ccccc3)C(=O)/C(=C/c3ccccc3)C2)C/C1=C\c1ccccc1`, 88.2% (inactive). With `C[C@@]1(N2C(=O)OC[C@@H]2c2ccccc2)C(=O)N([C@H](CC(=O)N2CCC(N3CCCCC3)CC2)C(=O)NCc2cccc(C(F)(F)F)c2)[C@@H]1/C=C/c1ccccc1` the figure was 54.6% (inactive); with `CN1CCN(Cc2ccc(NC(=O)c3cncc(C#Cc4cnc(N)c5cccnc45)c3)cc2C(F)(F)F)CC1`, 29% (inactive); with `C=C1CC2(OC1=O)C(=O)N(CCCCCCCCCCCCN1C(=O)C3(CC(=C)C(=O)O3)c3ccccc31)c1ccccc12` (stereo not given), 97.6% (inactive). With `O=C1C=CC(Nc2ccccc2[N+](=O)[O-])C1Nc1ccccc1[N+](=O)[O-]` (stereo not given) the figure was 92.2% (inactive); with `COc1cccc(NC(=O)c2sc3nc4c(cc3c2N)CN(Cc2ccccc2)CC4)c1`, 62.1% (inactive). For the molecule `COc1ccc(S(=O)(=O)NCCCNc2cc(-c3c(-c4cccc(OC)c4)nc4sccn34)ccn2)cc1`, the growth was 42.9% (inactive). Take `NS(=O)(=O)c1ccc(Nc2nc3n[nH]c(Nc4ccccc4)c3c(=O)[nH]2)cc1`: the growth is 103% (inactive). The value for `O=C1C(=O)N(CCCCn2cc(CO)nn2)c2ccccc21` was 104% (inactive). `C=CC[N+]1(CC)CCN=C1CCCCCCCCCCCCCCCCC` (stereo not given): the growth is -92.9% (active).

Take `O=C1/C(=C/c2ccc(Cl)c(Cl)c2)CN(C(=O)CCN2CCC(=NO)CC2)C/C1=C\c1ccc(Cl)c(Cl)c1`: the growth was -34.6% (active). With `Cc1ccc(Nc2nc(N)nc(Nc3ccc4ccccc4c3)n2)cc1` the figure was 30.9% (inactive); with `Cc1cc(N/N=C/c2nc(-c3ccc(Cl)cc3)oc2C)c2cc(Br)ccc2n1`, 17.1% (inactive); with `Cc1cc(Nc2nc(N3CCN(C)CC3)nc3ccccc23)n[nH]1`, 65.2% (inactive). The value for `COc1cc(-c2c3sc(=O)[nH]c3nc3c2c(=O)[nH]n3C(C)C)cc2c1OCO2` was 94.8% (inactive). With `COc1ccc(C/C(C)=C(\c2ccc(OCCN3CCCCCC3)cc2)c2ccc(OC(=O)C3CCCCC3)cc2)cc1` the figure was 65.2% (inactive); with `CCCCCC(=O)N(CCCC)CCCC`, 100% (inactive); with `CCN(CC)CCCC(C)Nc1ccnc2c(OC)cccc12` (stereo not given), 106% (inactive). On to `CC[C@H](Nc1ncnc(N)c1C(N)=O)c1nc2cccc(NCc3ccc(C(=O)NO)cc3)c2c(=O)n1-c1ccccc1`, for which the growth is 98.2% (inactive).

Source of the values: PubChem BioAssay (NCI).
